In the library only some 0.26% were active in any assay of this set; here they are far more common.
Menin-MLL FL inh: displaces fluorescein MLL peptide from human menin; FP activity change, % at 61.4 µM; 290,000 tested, under 10 active; Fluorescence polarization, fluorescein-MLL peptide displacement from menin; active = well fitted curve in the direction sought with a large enough effect in the polarisation, not every such curve was filed as active; inconclusive = small, poorly fitted or top-dose-only effect, or effect the other way, or a change in a side signal; inactive = no such curve, though single readings can be large or run the other way; the % refers to the polarisation; also: % of control where 0% means no effect
Epigenetic derep: epigenetic control regulation, reporter derepression; 0.2% of 280,000 active; Potency, µM (series often up to 53.9 µM), inactives show at the highest dose GFP activation, actives largely listed as activators; murine LDR cells, GFP reporter derepression, 30 h; also: potency is read from the fitted curve at half-maximal effect; % of control where 0% means no effect; nearly all actives have a fitted effect of over 60% in size
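Readout is the number of GFP-expressing murine LDR cells, counted by cytometry following washing. Cells were treated with compound for 30 h at 37 C; the stably integrated CMV-GFP locus is normally silent.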
Lamin A splicing: LMNA splicing modulation; HeLa LMNA splicing GFP/RFP minigene ratio, 48 h; Potency, µM (series often up to 46.1 µM), for the others: top-dose ratio change, negative = inhibition, usual class: inhibitors; 0.01% of 200,000 active; AID 1487; active = well fitted inhibition curve with a large enough effect in the signal ratio, with a control signal flat, not every such curve was filed as active; inconclusive = small, poorly fitted or top-dose-only effect, or effect the other way, or a change in a side signal; the % refers to the signal ratio; also: potency is read from the fitted curve at half-maximal effect; % is scaled to controls: 0 for no effect and ±100 for the full control effect
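S3 HeLa stable clones carrying a lamin A-EGFP splicing minigene plus DsRed2 were seeded at 600 cells/well in Opti-MEM with 2% FBS, pin-dosed and incubated 48 h at 37°C. Acumen cytometry (488 nm) gave the GFP/RFP total-intensity ratio.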
CXXC DNA block: blocks binding of human MLL CXXC domain to DNA | Q03164 | MLL-CXXC / FITC-HOXA9 DNA fluorescence polarization | Potency, µM (top dose mostly 115 µM), without a hit: at the top dose activity change, negative = inhibition, usual class: inhibitors | 0.037% of 290,000 active; active = well fitted inhibition curve with a large enough effect in the polarisation, with a control signal flat, not every such curve was filed as active; inconclusive = small, poorly fitted or top-dose-only effect, or effect the other way, or a change in a side signal; inactive = no such curve, though single readings can be large or run the other way; the % refers to the polarisation; also: potency is read from the fitted curve at half-maximal effect
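Fluorescence polarization: 7 uM MLL-CXXC (stock) preincubated 5 min with compounds, then 50 nM fluorescein-HOX-A9 DNA (stock) added; 30 min ambient. Buffer 50 mM Tris-HCl pH 7.5, 50 mM NaCl, 1 mM DTT, 0.05% BSA.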
Menin-MLL TR inh: inhibitors of human menin-MLL interaction, mutant MLL peptide; 0.23% of 270,000 active; Menin + Texas Red MLL mutant peptide, fluorescence polarization; AID 1768; Potency, µM (doses to about 61.6 µM), inactives show top-dose FP activity change, negative = inhibition, most hits filed as inhibitors; active = well fitted inhibition curve with a large enough effect in the polarisation, with a control signal flat, not every such curve was filed as active; inconclusive = small, poorly fitted or top-dose-only effect, or effect the other way, or a change in a side signal; inactive = no such curve, though single readings can be large or run the other way; the % refers to the polarisation; also: potency is read from the fitted curve at half-maximal effect; % of control where 0% means no effect
HCC4017 tox: HCC4017 cytotoxicity of epigenetic modulator hits; AID 493071; 30% of 45 active; HCC4017 NSCLC viability, CellTiter-Glo ATP luminescence, 72 h; shares compounds with Epigenetic derep; Potency, µM (doses to about 46.1 µM), for inactives: at the highest dose activity change, negative = cytotoxicity, most hits filed as cytotoxic
H358 viab: H358 cytotoxicity of epigenetic modulator hits; shares compounds with Epigenetic derep; H358 NSCLC viability, ATP luminescence, 72 h; Potency, µM (series often up to 46.1 µM), for the others: at the top dose activity change, negative = viability loss, hits mostly cytotoxic; 30% of 45 active; AID 493074
MLL CXXC FP-Fl: inhibitors of human MLL CXXC domain-DNA interaction; Potency, µM (highest dose often 345 µM), inactives show top-dose activity change, negative = inhibition, most hits filed as inhibitors; MLL CXXC-DNA binding, fluorescein FP; 70% of 200 active; shares compounds with CXXC DNA block; also: potency is read from the fitted curve at half-maximal effect; nearly all actives have a fitted effect of over 80% in size
MLL CXXC FP-TR: inhibitors of human MLL CXXC domain-DNA interaction, Texas Red format. shares compounds with CXXC DNA block. Potency, µM (highest dose often 345 µM), without a hit: top-dose activity change, negative = inhibition, hits mostly inhibitors. 40% of 200 active. MLL CXXC-DNA binding, Texas Red fluorescence polarization; also: potency is read from the fitted curve at half-maximal effect; % is scaled to controls: 0 for no effect and ±100 for the full control effect; nearly all actives have a fitted effect of over 75% in size
MLL CXXC TRF: MLL CXXC-DNA interaction inhibition, HTRF readout; shares compounds with CXXC DNA block; MLL CXXC-DNA binding, HTRF, biochemical; Potency, µM (top dose mostly 172 µM), for the others: at the highest dose activity change, negative = inhibition, usual class: inhibitors; 30% of 210 active; AID 624162; also: % is scaled to controls: 0 for no effect and ±100 for the full control effect; nearly all actives have a fitted effect of over 80% in size
* = called active by the depositor; ? = inconclusive; · = not tested or not shown; [ ] = remark or other dose. Unless noted, calls follow the shape of the dose curve; as a rule, active = well fitted curve in the direction sought with a large enough effect; inconclusive = small, poorly fitted or top-dose-only effect, or another doubt; inactive = no such curve, though single readings can be large; an effect the other way counts as inactive or inconclusive.

SMILES | Menin-MLL FL inh | Epigenetic derep | Lamin A splicing | CXXC DNA block | Menin-MLL TR inh | others
O=C(Oc1cccc2cccnc12)c1ccccc1 | -2.7 | ? | ? | -18.0% | -21.3%
CC1(C)[C@H](C(=O)O[C@H](C#N)c2cccc(Oc3ccccc3)c2)[C@@H]1C=C(Br)Br | -8.4 | · | · | · | 6.8%
Oc1cccc2cccnc12 | -1.0 | 3.98µM* | ? | -19.1% | 5.2%
COC(=O)[C@@H]1[C@@H](O)[C@@]2(O)c3c(OC)cc(OC)cc3O[C@@]2(c2ccc(OC)cc2)[C@H]1c1ccccc1 | -1.8[11.7 µM] | 3.55µM* | · | · | 10.1%[11.7 µM]
CCn1ccnc1CN1CCCC(C(=O)c2cc(F)ccc2OC)C1 (configuration not stated) | -10.9 | 3.98µM* | 8.3%[46 µM] | 2.6% | -8.6%
CCCNC(=O)c1c(N)n(Cc2ccco2)c2nc3ccccc3nc12 | ? | 4.1% | -0.4% | 8.4% | 25.3%
Cc1ccc(N2C(=O)NC(=O)/C(=C\c3cc(C)n(-c4cc(C(=O)O)cc(C(=O)O)c4)c3C)C2=O)cc1 | 3.0 | · | · | 8.91µM* | -6.8% | MLL CXXC FP-Fl=35.6µM*;MLL CXXC FP-TR=40µM*;MLL CXXC TRF=122µM*
NC1CCCC[C@@H]1N (some centres not stated) | -5.7 | · | · | · | -18.4%
O=c1[nH]c(=O)n(Cc2ccc(F)cc2)c(O)c1C=NCc1cccnc1 | -0.9 | -3.7% | 6.0% | 2.3% | 2.9%
[Hg+][c]1ccccc1 | -2.1 | · | · | 15.0% | -7.9%
O=C(O)c1ccc(-c2ccc3cc(C45CC6CC(CC(C6)C4)C5)c(O)cc3c2)cc1 | -0.4 | · | · | · | ?
Cc1cc(/C=C2\C(=O)NC(=O)N(c3ccc(F)cc3)C2=O)c(C)n1-c1ccc(C(=O)O)cc1 | ? | 2.1% | · | ? | 7.1% | MLL CXXC FP-Fl=35.6µM*;MLL CXXC FP-TR=100µM*;MLL CXXC TRF=-11.9%
O=C1C=CC(=O)C(Cl)=C1 | -2.3 | 3.1% | · | · | ?
O=C1NC(=O)N(c2ccc3c(c2)OCO3)C(=O)/C1=C/c1cccs1 | ? | 22.4µM* | · | -6.8% | 33.4%
CCN(CC)c1ccc(/C=N/c2sc3c(c2C#N)C2CCN3CC2)c(O)c1 | ? | 2.82µM* | -11.3% | ? | -11.1%
CCCCOP(=O)(OCCCC)C(Nc1ccc(C(=O)OCC)cc1)c1ccncc1 (configuration not stated) | -13.8 | · | · | 11.7% | 3.16µM*
Cc1ccc(N2C(=O)NC(=O)/C(=C\c3cc(C)n(-c4ccc(C(=O)O)cc4)c3C)C2=O)cc1 | 18.0 | · | · | 10.7% | 19.1%
CCCCCSc1cc(OC)c(CCN)cc1OC | 2.6 | 1.0% | -5.5% | 0.2% | -22.8%
CNc1ccc2oc(C[C@@H]3OC4(CC[C@@H]3C)O[C@H]([C@@H](C)C(=O)c3ccc[nH]3)[C@H](C)C[C@H]4C)nc2c1C(=O)O (some centres not stated) | · | 1.1% | · | · | ·
CCOP(=O)(OCC)C(NC(=O)Nc1ccc(C)c(Cl)c1)c1ccccc1 (configuration not stated) | 4.8 | 0.1% | ? | 10.5% | 6.1%
CCc1ccc(N2C(=O)NC(=O)/C(=C\c3cc(C)n(-c4cc(C(=O)O)cc(C(=O)O)c4)c3C)C2=O)cc1 | 22.6 | · | · | -8.3% | -13.4%
Cc1c(Cl)cccc1N1C(=O)NC(=O)/C(=C\c2cc(C)n(-c3cccc(C(=O)O)c3C)c2C)C1=O | 13.1 | · | · | ? | 31.9% | MLL CXXC FP-Fl=7.11µM*;MLL CXXC FP-TR=71.1µM*;MLL CXXC TRF=-8.8%
Cc1cc(/C=C2\C(=O)NC(=O)N(Cc3ccco3)C2=O)c(C)n1-c1ccc(C(=O)O)cc1 | 12.6 | -2.4% | · | 28.2µM* | · | MLL CXXC FP-Fl=1.42µM*;MLL CXXC FP-TR=142µM*;MLL CXXC TRF=-13.6%
Cc1cc(/C=C2\C(=O)NC(=O)N(c3cccc(F)c3)C2=O)c(C)n1-c1ccc(C(=O)O)c(Cl)c1 | ? | · | · | 12.6µM* | 23.3% | MLL CXXC FP-Fl=12.0%;MLL CXXC FP-TR=89.5µM*;MLL CXXC TRF=-7.0%
CCCCCCCSc1cc(OC)c(CCN(C)C)cc1OC | 1.0 | 1.4% | ? | ? | 7.08µM*
SMILES | Menin-MLL FL inh | Epigenetic derep | Lamin A splicing | CXXC DNA block | Menin-MLL TR inh | others
CCCCC/C=C\C/C=C\C/C=C\C/C=C\CCCC(=O)N(Cc1ccc(O)c(Cl)c1)Cc1ccc(O)c(Cl)c1 | -5.0 | -4.6% | · | · | -2.9%
Nc1c(C(=O)NCC2CCCO2)c2nc3ccccc3nc2n1Cc1ccco1 (configuration not stated) | ? | 25.1µM* | · | -14.3% | ·
Cc1ccccc1-n1c(/C=C/c2ccc(N(C)C)cc2)nc2ccccc2c1=O | · | 10µM* | · | · | ·
[Cl-].[Cl-].[Hg+2] | -3.3 | · | ? | -13.2% | -10.3%
Cc1cc(/C=C2\C(=O)NC(=O)N(Cc3ccccc3)C2=O)c(C)n1-c1ccc(Cl)c(C(=O)O)c1 | ? | -1.0% | 5.4% | ? | 36.4%
CN1CSC(=S)N(C)C1 | 0.8 | 8.91µM* | 15.3% | 4.4% | -13.5% | HCC4017 tox=?;H358 viab=?
Cc1cc(/C=C2\C(=O)NC(=O)N(Cc3ccccc3Cl)C2=O)c(C)n1-c1ccc(C(=O)O)cc1 | 18.1 | -1.1% | ? | ? | ? | MLL CXXC FP-Fl=14.2µM*;MLL CXXC FP-TR=50.3µM*;MLL CXXC TRF=?
CN1[C@H]2CC(OC(=O)[C@H](CO)c3ccccc3)C[C@H]1[C@H]1O[C@H]12 (some centres not stated) | 4.2 | · | ? | 0.6% | 1.1%
O=C(O)CCC(=O)NCCC1=c2ccccc2=N/C1=C\c1c(O)n(Cc2ccc(F)cc2)c(=S)[nH]c1=O | 21.8 | -1.6% | · | 20µM* | · | MLL CXXC FP-Fl=22.5µM*;MLL CXXC FP-TR=56.5µM*;MLL CXXC TRF=15.3µM*
O=C1NC(=O)C(=Cc2cn(CCOc3ccc4c(c3)OCO4)c3ccccc23)C(=O)N1 | ? | ? | 0.3% | 35.5µM* | -10.8% | MLL CXXC FP-Fl=159µM*;MLL CXXC FP-TR=?;MLL CXXC TRF=-9.6%
